Here are results for seven molecules from PubChem BioAssay (NCATS).

Test [1] deals with Lysosomal acid glucosylceramidase (Homo sapiens) (UniProt P04062). Kind of test: Glucocerebrosidase-p2 (AID 348; in the data active = potency below about 10 µM; note: potency is the fitted concentration of half-maximal effect). To be noted: purified GBA, blue fluorogenic substrate, 40 min. In short, it runs like this:
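Normal human glucocerebrosidase (0.2 nM) with blue fluorogenic substrate (80 uM final) in citrate/phosphate pH 5.9 with 10mM sodium taurocholate, 0.01% tween-20; 40 min RT, NaOH/glycine stop; fluorescence Ex 365/Em 440; AC50 from a titration from 0.6 nM upwards.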

A short description of test [2]: AP1 Signaling Pathway (AID 357).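 Note: ME-180 reporter cells stimulated with EGF at its EC50 level; % is set by controls: 0 for no effect and ±100 for the full control effect.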 To be noted: ME-180 AP-1-bla reporter, EGF-induced, beta-lactamase ratio, 5 h; at 7.69 µM (top of the series) unless noted. The method, boiled down: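 Beta-lactamase reporter under AP-1 response element, ME-180 background. Stimulus: EC50 EGF. Compound exposure 5 h, 37 °C. Detection: CCF4, 2.5 h RT, 460/530 nm. Values: AC50 from titration.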

In test [3] the target is Cytochrome P450 1A2 (Homo sapiens) (UniProt P05177). In words: p450-cyp1a2 (AID 410; calls by dose curve; note: potency is the fitted concentration of half-maximal effect;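 for activity change, negative = inhibition: -100% = full effect of reference inhibitor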). The following applies: recombinant CYP1A2, luciferin-ME demethylation, luminescence; series mostly up to 11.4 µM. In short, it runs like this: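 Read-out is luminescence from luciferin produced by CYP1A2 demethylation of Luciferin-ME (100uM, at Km). Detection reagent stopped the 60 min NADPH-dependent reaction; signals were normalized to 57 uM furafylline.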
Chain of Cytochrome P450 1A2 (Homo sapiens) (P05177 whole entry, looked up): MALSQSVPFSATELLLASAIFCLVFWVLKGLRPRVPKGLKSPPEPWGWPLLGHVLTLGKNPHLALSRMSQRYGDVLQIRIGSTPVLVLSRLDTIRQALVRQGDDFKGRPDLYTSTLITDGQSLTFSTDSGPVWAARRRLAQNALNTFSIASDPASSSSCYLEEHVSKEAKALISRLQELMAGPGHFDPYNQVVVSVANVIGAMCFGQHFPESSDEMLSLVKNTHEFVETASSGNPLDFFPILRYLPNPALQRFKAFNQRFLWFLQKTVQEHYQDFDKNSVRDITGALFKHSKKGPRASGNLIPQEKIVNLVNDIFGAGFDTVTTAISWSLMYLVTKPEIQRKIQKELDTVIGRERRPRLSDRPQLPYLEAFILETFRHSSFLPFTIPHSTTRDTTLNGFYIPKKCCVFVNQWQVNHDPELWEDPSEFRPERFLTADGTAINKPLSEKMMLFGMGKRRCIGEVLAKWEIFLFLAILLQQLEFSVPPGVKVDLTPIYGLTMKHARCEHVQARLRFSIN

A short description of test [4]: Stat Signaling Pathway (AID 446).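 Note: ME-180 cervical cancer cells given 40 pM IL-6 alongside compound; SIE-controlled beta-lactamase reporter measured as 460/530 nm FRET emission ratio; % is set by controls: 0 for no effect and ±100 for the full control effect.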 To be noted: ME-180 SIE beta-lactamase reporter, IL-6 stimulated, 5 h; at 7.69 µM (top of the series) unless noted. The method, boiled down:
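Overnight-plated ME-180 cells bearing a STAT Inducible Element beta-lactamase reporter; 5 h co-exposure to compound and 40 pM IL-6; values normalized to 300 pM IL-6 and 125 nM JAK inhibitor controls.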

Test [5] addresses Glucocorticoid receptor (Homo sapiens) (UniProt P04150). Kind of test: GR-GFP Redistribution (AID 450;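 active = compounds whose dose series gives a full or clear partial fitted curve of increased nuclear translocation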; note: potency is the fitted concentration of half-maximal effect). The following applies: U2OS GR-GFP nuclear translocation, laser cytometry, 2 h.
The target is the same in test [6]. Kind of test: GR-EFC Redistribution (AID 451; calls by dose curve; note: potency is the fitted concentration of half-maximal effect). The following applies: CHO-K1 GR-EFC translocation, beta-gal luminescence, 2 h. The method, boiled down: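 CHO-K1 cells stably expressing nuclear-localized β-gal enzyme acceptor and GR fused C-terminally to the enzyme donor fragment; ligand-driven nuclear translocation restores β-gal by complementation. Compounds titrated up to 46 uM final, 2 h at 37 °C; luminescence read.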

In test [7] the target is Mitogen-activated protein kinase 10 (Mus musculus) (UniProt Q61831). In words: JNK3 AlphaScreen Assay (AID 530).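 Note: kinase came from lysate of stimulated human HepG2 cells; % is set by controls: 0 for no effect and ±100 for the full control effect.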 To be noted: JNK3 lysate, c-Jun phosphorylation; series mostly up to 11.4 µM. The method, boiled down: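 Biotinylated GST-cJun(1-79) served as substrate for JNK3 in HepG2 lysates stimulated with IL-1beta and TNF-alpha. ATP was 10 uM final, pH 7.6. Ser73 phosphorylation was quantified by AlphaScreen (680 nm excitation).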

In test [8] the target is 3',5'-cyclic-AMP phosphodiesterase 4B (Homo sapiens) (UniProt Q07343). In words: qHTS Assay for Inhibitors of PDE-IV (AID 607; active = well fitted activation curve with a large enough effect in the main read-out, with a control signal flat, not every such curve was filed as active; note: % of control where 0% means no effect). To be noted: HEK293 ACTOne CNG channel cells, membrane potential fluorescence; series mostly up to 22.9 µM. In short, it runs like this:
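Live HEK293 cells with a modified cyclic nucleotide-gated (CNG) channel report intracellular cAMP via membrane-potential dye fluorescence (ex 535/em 590 nm). Endogenous PDE-IV was targeted. Compounds were tested at up to 22.9 uM final; RO 20-1724 100 uM served as control.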
(In general: In qHTS, concentration-response curves come from the screen itself.)

The target of test [9] is Cytochrome P450 2C9 (Homo sapiens) (UniProt P11712). In words: qHTS Assay for Inhibitors and Substrates of Cytochrome P450 2C9 (AID 883; active = well fitted curve in the direction sought with a large enough effect; an effect the other way counts as inactive or inconclusive; note: potency is the fitted concentration of half-maximal effect; nearly all actives have a fitted effect of over 60% in size). To be noted: recombinant CYP2C9, luciferin-H luminescence, 60 min; series mostly up to 11.4 µM. In short, it runs like this:
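CYP2C9 deoxyluciferin hydroxylation, 37C, 60 min with NADPH regeneration; 10nM enzyme, 100uM Luciferin-H (KM). Glo detection reagent stopped reaction; luminescence normalized to sulphaphenazole (57uM) full inhibition.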

Test [10] addresses Cytochrome P450 3A4 (Homo sapiens) (UniProt P08684). In words: qHTS Assay for Activators of Cytochrome P450 3A4 (AID 885; active = well fitted curve in the direction sought with a large enough effect; an effect the other way counts as inactive or inconclusive; note: nearly all actives have a fitted effect of over 65% in size). To be noted: recombinant CYP3A4, Luciferin-PPXE luminescence, 60 min; series mostly up to 11.4 µM. The method, boiled down: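 Using 20nM recombinant human CYP3A4 in potassium phosphate (200mM), substrate Luciferin-PPXE at 25uM, luminescent luciferin detection followed a 60-min RT NADPH reaction; data scaled to 57 uM ketoconazole.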

The target of test [11] is Cytochrome P450 2C19 (Homo sapiens) (UniProt P33261). Kind of test: qHTS Assay for Inhibitors and Substrates of Cytochrome P450 2C19 (AID 899; active = well fitted curve in the direction sought with a large enough effect; an effect the other way counts as inactive or inconclusive; note: potency is the fitted concentration of half-maximal effect; nearly all actives have a fitted effect of over 60% in size). To be noted: recombinant CYP2C19, luciferin-H EGE luminescence; series mostly up to 11.4 µM. The method, boiled down:
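In 50mM KPO4, the reaction held 5nM enzyme and KM-level (10uM) Luciferin-H EGE; it ran 60 min at 37C after NADPH regeneration and a 10 min compound preincubation. Luminescence values were scaled to 57uM ketoconazole as complete inhibition.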

Test [12] in a line: qHTS Assay for Identification of Small Molecule Agonists for Hypoxia Response Element Signaling Pathway (AID 914; active = well fitted activation curve with a large enough effect in the signal ratio, with a control signal flat, not every such curve was filed as active; the % refers to the signal ratio; note: % of control where 0% means no effect). The following applies: ME-180 (cervical carcinoma) HRE-bla reporter, beta-lactamase ratio, CoCl2, 17 h; activation: active compounds read high. In short, it runs like this:
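Read-out: CCF4 FRET ratio of 460nm to 530nm emission (excitation 405nm) after 2.5 hours at room temperature, taken from HRE-bla ME-180 cells that had been exposed to compound and EC50 CoCl2 for 17 hours.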

Test [13] has as its target Cytochrome P450 3A4 (Homo sapiens) (UniProt P08684). In words: qHTS Assay for Inhibitors and Substrates of Cytochrome P450 3A4 (AID 884; active = well fitted curve in the direction sought with a large enough effect; an effect the other way counts as inactive or inconclusive; note: potency is the fitted concentration of half-maximal effect; nearly all actives have a fitted effect of over 50% in size). The following applies: recombinant CYP3A4, Luciferin-PPXE luminescence; series mostly up to 57.1 µM. The method, boiled down: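 Luminescent readout of luciferin produced by CYP3A4 (20 nM) dealkylation of Luciferin-PPXE, 25 uM (its KM). NADPH-driven reaction ran 60 min at RT after 10 min compound preincubation; data scaled to 57 uM ketoconazole as 100% inhibition.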

Test [14] deals with Cytochrome P450 2D6 (Homo sapiens) (UniProt P10635). In words: qHTS Assay for Inhibitors and Substrates of Cytochrome P450 2D6 (AID 891; active = well fitted curve in the direction sought with a large enough effect; an effect the other way counts as inactive or inconclusive; note: potency is the fitted concentration of half-maximal effect; nearly all actives have a fitted effect of over 60% in size). The following applies: recombinant CYP2D6, luciferin-ME EGE luminescence; series mostly up to 11.4 µM. The method, boiled down: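 Luminescent read-out of luciferin formed by 5 nM human CYP2D6 demethylating 30 uM Luciferin-ME EGE (Km level) over 60 min at room temperature after NADPH regeneration addition. Data normalized to full inhibition by 1.43 uM quinidine.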
Chain of Cytochrome P450 2D6 (Homo sapiens) (P10635 whole entry, looked up): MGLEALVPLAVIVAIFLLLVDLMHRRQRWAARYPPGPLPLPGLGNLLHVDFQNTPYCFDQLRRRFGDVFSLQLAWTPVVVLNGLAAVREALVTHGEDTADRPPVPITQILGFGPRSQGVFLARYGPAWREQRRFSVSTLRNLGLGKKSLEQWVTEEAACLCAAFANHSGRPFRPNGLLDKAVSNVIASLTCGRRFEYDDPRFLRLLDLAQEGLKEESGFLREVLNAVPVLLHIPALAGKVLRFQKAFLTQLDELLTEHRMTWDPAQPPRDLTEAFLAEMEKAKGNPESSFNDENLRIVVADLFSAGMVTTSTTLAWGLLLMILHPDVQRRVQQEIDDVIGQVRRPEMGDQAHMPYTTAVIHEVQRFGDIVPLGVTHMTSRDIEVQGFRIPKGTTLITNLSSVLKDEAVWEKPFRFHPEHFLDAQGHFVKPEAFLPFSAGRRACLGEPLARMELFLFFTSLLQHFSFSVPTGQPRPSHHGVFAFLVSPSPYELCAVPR

Unmarked numbers belong to inactive results. Inconclusive results are not listed. Active and inactive are the calls of the source. Unless noted, calls come from the whole dose curve; as a rule, active = well fitted curve in either direction with a large enough effect (not every such curve was filed as active); inconclusive = small, poorly fitted or top-dose-only effect, or another doubt; inactive = flat fitted curve, though single readings scatter. A value given as a limit tells only on which side of the number the result lay.

Chain of 3',5'-cyclic-AMP phosphodiesterase 4B (Homo sapiens) (Q07343 whole entry, looked up): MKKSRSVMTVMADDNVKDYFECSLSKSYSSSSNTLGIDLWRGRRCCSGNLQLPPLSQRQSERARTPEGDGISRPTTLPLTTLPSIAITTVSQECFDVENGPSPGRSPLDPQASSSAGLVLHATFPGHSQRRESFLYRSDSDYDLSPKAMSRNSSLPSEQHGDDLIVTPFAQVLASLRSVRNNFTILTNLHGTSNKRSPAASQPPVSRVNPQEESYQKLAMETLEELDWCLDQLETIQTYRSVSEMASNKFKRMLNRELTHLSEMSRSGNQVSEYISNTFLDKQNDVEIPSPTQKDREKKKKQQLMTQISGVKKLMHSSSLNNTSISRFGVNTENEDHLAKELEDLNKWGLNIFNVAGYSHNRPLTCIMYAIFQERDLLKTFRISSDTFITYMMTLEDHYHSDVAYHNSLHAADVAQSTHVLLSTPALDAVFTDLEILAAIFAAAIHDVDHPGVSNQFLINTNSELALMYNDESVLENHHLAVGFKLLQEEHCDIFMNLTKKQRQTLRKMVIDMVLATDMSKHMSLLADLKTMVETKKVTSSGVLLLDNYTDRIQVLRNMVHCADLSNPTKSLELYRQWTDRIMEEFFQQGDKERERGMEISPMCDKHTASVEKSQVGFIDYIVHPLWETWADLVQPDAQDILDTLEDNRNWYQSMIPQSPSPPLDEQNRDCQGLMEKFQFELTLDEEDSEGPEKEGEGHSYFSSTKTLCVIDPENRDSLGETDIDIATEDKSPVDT
Chain of Glucocorticoid receptor (Homo sapiens) (P04150 whole entry, looked up, the tested form may be a part): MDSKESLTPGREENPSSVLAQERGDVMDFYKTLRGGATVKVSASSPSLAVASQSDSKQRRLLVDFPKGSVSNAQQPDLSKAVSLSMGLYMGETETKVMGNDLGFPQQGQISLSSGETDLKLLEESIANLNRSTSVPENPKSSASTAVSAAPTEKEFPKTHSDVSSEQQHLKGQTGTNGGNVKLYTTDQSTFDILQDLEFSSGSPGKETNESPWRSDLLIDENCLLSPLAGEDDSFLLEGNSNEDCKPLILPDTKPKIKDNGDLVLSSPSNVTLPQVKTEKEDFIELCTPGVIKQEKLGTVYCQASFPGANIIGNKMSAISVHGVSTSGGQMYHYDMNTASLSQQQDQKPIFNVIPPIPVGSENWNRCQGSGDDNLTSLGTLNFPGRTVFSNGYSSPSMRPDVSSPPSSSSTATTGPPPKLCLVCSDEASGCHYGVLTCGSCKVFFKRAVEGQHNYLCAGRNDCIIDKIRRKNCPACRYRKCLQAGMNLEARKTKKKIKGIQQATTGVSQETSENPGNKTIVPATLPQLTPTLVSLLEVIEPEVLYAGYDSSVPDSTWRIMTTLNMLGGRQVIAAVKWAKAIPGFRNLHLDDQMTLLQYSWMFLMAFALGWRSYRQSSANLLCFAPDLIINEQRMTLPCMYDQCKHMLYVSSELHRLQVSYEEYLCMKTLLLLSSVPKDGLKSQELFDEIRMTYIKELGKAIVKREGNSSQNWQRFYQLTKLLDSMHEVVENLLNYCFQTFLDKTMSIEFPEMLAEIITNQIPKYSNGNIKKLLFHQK
Chain of Cytochrome P450 2C19 (Homo sapiens) (P33261 whole entry, looked up): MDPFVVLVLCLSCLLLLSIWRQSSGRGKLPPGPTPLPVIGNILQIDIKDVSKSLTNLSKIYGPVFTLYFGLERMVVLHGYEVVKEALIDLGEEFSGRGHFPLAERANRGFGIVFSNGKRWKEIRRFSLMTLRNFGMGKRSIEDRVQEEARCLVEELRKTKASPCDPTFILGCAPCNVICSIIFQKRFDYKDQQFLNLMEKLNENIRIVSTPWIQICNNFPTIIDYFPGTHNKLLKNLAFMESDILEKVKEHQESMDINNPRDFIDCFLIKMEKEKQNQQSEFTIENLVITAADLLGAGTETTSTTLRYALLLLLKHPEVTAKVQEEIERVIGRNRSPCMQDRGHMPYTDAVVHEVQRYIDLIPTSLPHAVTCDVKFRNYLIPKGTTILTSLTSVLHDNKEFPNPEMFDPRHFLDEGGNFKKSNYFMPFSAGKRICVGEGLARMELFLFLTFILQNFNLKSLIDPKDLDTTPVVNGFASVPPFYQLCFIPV
Chain of Lysosomal acid glucosylceramidase (Homo sapiens) (P04062 whole entry, looked up): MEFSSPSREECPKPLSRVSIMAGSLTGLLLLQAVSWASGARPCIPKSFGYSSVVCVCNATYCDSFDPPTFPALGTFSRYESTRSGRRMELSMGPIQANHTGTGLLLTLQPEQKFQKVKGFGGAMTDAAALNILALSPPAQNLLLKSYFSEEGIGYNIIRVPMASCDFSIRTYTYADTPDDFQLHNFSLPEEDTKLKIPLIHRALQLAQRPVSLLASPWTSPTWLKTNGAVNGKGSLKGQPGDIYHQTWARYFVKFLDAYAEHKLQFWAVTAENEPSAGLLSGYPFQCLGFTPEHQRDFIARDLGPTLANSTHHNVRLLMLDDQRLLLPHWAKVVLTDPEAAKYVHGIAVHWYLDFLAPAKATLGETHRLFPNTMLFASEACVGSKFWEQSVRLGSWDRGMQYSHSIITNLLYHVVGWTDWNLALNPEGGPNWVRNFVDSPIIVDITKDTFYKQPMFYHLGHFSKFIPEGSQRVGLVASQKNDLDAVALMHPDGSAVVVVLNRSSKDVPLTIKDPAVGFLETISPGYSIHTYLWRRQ
Chain of Cytochrome P450 3A4 (Homo sapiens) (P08684 whole entry, looked up): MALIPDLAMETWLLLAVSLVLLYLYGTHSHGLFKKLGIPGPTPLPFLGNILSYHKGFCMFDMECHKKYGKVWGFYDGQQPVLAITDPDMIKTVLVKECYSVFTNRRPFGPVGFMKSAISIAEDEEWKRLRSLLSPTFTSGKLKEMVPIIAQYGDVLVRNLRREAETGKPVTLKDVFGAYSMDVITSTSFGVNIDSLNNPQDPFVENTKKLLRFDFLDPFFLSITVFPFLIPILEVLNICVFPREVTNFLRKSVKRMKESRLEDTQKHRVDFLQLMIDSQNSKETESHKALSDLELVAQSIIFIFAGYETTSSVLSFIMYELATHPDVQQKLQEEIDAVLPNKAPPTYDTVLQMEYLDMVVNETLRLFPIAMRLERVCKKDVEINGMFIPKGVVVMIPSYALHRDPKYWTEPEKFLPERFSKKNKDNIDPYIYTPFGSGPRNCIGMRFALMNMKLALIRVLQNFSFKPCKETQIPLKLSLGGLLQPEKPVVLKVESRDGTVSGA
Chain of Cytochrome P450 2C9 (Homo sapiens) (P11712 whole entry, looked up): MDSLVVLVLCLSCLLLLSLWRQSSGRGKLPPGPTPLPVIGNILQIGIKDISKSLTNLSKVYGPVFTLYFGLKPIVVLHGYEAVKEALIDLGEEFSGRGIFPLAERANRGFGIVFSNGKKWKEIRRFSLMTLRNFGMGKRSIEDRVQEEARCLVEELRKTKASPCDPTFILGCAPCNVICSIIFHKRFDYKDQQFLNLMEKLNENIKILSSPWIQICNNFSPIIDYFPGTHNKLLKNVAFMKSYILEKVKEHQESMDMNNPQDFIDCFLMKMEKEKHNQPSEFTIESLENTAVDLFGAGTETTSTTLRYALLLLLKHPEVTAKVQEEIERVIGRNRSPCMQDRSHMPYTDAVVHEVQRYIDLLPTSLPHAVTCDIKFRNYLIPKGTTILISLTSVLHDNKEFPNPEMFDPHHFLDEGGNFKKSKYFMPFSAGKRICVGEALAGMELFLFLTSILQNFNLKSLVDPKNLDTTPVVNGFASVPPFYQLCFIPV

As to `Cc1c2cccc(Sc3ccccc3)c2c2c3c(cccc13)[S+](c1ccccc1)C2` (stereo unspecified), the Potency in test [1] is above 11.4 µM; in test [5], above 46 µM; in [6] it was above 9.22 µM; in test [9] it was 2.51 µM (active); in test [11], 0.0631 µM (active). In addition, the activity change, negative = inhibition is -7.04% in test [2] and -17.3% [at 2.29 µM] in test [3]. In test [4], the activity, negative = inhibition was 2.31%. Besides, the Potency entry in [7], in test [8] and in [10] was “inactive” in each case. Further, the activation in test [12] was -19.6%.
As to `c1ccc(/C(=N/Nc2nc3ccccc3s2)c2ccccn2)cc1`, the Potency in test [1] was above 11.4 µM; in test [3], 3.16 µM (active); in test [5] it was above 46 µM; in test [6], above 9.22 µM. Also, the activity change, negative = inhibition in test [2] is -20.5%. In test [4], the activity, negative = inhibition was -1.49%. Also, the Potency result in [7], in test [8] and in [10] was “inactive” each time.
Turning to `Oc1ccc2ccccc2c1/C=C\c1ccc2c(Br)cc(Br)c(O)c2n1`, the Potency in [1] was above 11.4 µM; in [3], 3.98 µM (active); in test [5] it was above 46 µM; in test [6], above 9.22 µM; in test [9] it was 2.51 µM (active). Also, the activity change, negative = inhibition in test [2] is -7.49%. For the same molecule, the activity, negative = inhibition in test [4] is 1.04%. For the same molecule, the Potency result in test [7] and in test [8] was “inactive” each time.
Consider `Cc1cc(Cl)nc2ccc(Cc3ccc4nc(Cl)cc(C)c4c3)cc12`, for which the Potency in test [1] was above 11.4 µM; in test [5] it was above 46 µM; in [6] it was above 9.22 µM; in test [13], 3.16 µM (active); in test [11], 0.501 µM (active). The activity change, negative = inhibition in test [2] is -7.81%; in test [3], -13.2% [at 2.29 µM]. In addition, the activity, negative = inhibition in [4] was -4.37%. Moreover, the Potency entry in [7], in [8] and in test [10] was “inactive” in each case.
For `CN1CCc2ccccc2[C@@H]1Cc1ccccc1NC(=O)c1sc2ccccc2c1Cl`, the Potency in test [1] was above 11.4 µM; in [3] it was 5.01 µM (active); in test [5] it was above 46 µM; in test [6], above 9.22 µM; in test [13], 1.58 µM (active); in test [14], 0.0794 µM (active). In addition, the Potency in test [11] is 2.51 µM (active). Besides, the activity change, negative = inhibition in test [2] is -4.19%. Further, the activity, negative = inhibition in [4] was 4.41%. Further, the Potency result in test [7], in test [8] and in [10] was “inactive” each time.
As to `CC(C)C(=O)C(C)(C)CCc1ccccn1`, the Potency in [1] is above 11.4 µM; in test [3], 2.51 µM (active); in test [5] it was above 46 µM; in [6], above 9.22 µM. For the same molecule, the activity change, negative = inhibition in [2] is 27.3%. In addition, the activity, negative = inhibition in test [4] was 1.04%. In addition, the Potency result in test [7] and in test [8] was “inactive” each time.
Take `CN(C)CC(C)(C)CN1c2ccccc2Sc2ccccc21`: the Potency in test [1] is above 11.4 µM; in [5], above 46 µM; in test [6], above 9.22 µM; in test [14], 0.199 µM (active). Moreover, in test [2], the activity change, negative = inhibition was 24%. The Potency result in test [3], in [7], in [8] and in test [10] was “inactive” in each case. Also, in test [4], the activity, negative = inhibition is 0.898%.
